Ten molecules from PubChem BioAssay (NCATS) can be followed below.

Assay [1] in a line: Quantitative High-Throughput drug screen in 47 multiple myeloma cell lines against the NCATS MIPE library collection: KMS26_JCRB cell viability assay (AID 1918975). Also: nearly all actives have a fitted effect of over 45% in size.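 As to viability (% of DMSO): 100% = DMSO-treated wells and 0% = wells with media only.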 A digest of the protocol:
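Steps: seed 500 cells per well; pin-transfer MIPE 4.0 library; incubate 48 h at 37C, 5% CO2, humidified; add CellTiter-Glo, 5 min room temperature; read luminescence.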

Assay [2] can be described thus: Quantitative High-Throughput drug screen in 47 multiple myeloma cell lines against the NCATS MIPE library collection: MMM1_PLB cell viability assay (AID 1918976). Also: nearly all actives have a fitted effect of over 35% in size. The procedure, abridged:
(§1)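 Cells were exposed to library compounds for 48 hours, after which ATP was measured by CellTiter-Glo. Signal was taken as median relative luminescence units.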

Assay [3] in a line: Quantitative High-Throughput drug screen in 47 multiple myeloma cell lines against the NCATS MIPE library collection: OCIMY1_PLB cell viability assay (AID 1918979). Also: nearly all actives have a fitted effect of over 35% in size.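 As to viability: 100% = DMSO-only wells and 0% = cell-free media-only wells.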 The procedure, abridged: as §1
Assay [4] can be described thus: Quantitative High-Throughput drug screen in 47 multiple myeloma cell lines against the NCATS MIPE library collection: MM1R_ATCC cell viability assay (AID 1918981). Also: nearly all actives have a fitted effect of over 35% in size. The procedure, abridged:
as §1

Assay [5] is described as follows: Quantitative High-Throughput drug screen in 47 multiple myeloma cell lines against the NCATS MIPE library collection: LP1_DSMZ cell viability assay (AID 1918982). Also: nearly all actives have a fitted effect of over 35% in size. The procedure, abridged:
as §1

Assay [6] is described as follows: Quantitative High-Throughput drug screen in 47 multiple myeloma cell lines against the NCATS MIPE library collection: KMS28PE_JCRB cell viability assay (AID 1918983). Also: nearly all actives have a fitted effect of over 35% in size. A digest of the protocol:
as §1

A short description of assay [7]: Quantitative High-Throughput drug screen in 47 multiple myeloma cell lines against the NCATS MIPE library collection: OCIMY7_PLB cell viability assay (AID 1918987). Also: nearly all actives have a fitted effect of over 65% in size. The following applies: OCI-MY7 myeloma viability, CellTiter-Glo ATP, 48 h; viability (% of DMSO): at 45.8 µM (top of the series). The procedure, abridged: as §1
Assay [8] is described as follows: Quantitative High-Throughput drug screen in 47 multiple myeloma cell lines against the NCATS MIPE library collection: OCIMY5_PLB cell viability assay (AID 1918988). Also: nearly all actives have a fitted effect of over 65% in size. A digest of the protocol:
as §1

The nature of assay [9]: Quantitative High-Throughput drug screen in 47 multiple myeloma cell lines against the NCATS MIPE library collection: OPM1_PLB cell viability assay (AID 1918989). Also: nearly all actives have a fitted effect of over 40% in size.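 As to viability (% of control): 100% = DMSO-only wells and 0% = media-only wells.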 A digest of the protocol: as §1
The nature of assay [10]: Quantitative High-Throughput drug screen in 47 multiple myeloma cell lines against the NCATS MIPE library collection: SKMM1_PLB cell viability assay (AID 1919863). Also: nearly all actives have a fitted effect of over 35% in size. The following applies: SKMM1 myeloma viability, CellTiter-Glo ATP, 48 h; viability: hits give low values. The procedure, abridged:
as §1

The nature of assay [11]: Quantitative High-Throughput drug screen in 47 multiple myeloma cell lines against the NCATS MIPE library collection: U266_ATCC cell viability assay (AID 1919864). Also: nearly all actives have a fitted effect of over 35% in size. A digest of the protocol:
as §1

Assay [12] in a line: Quantitative High-Throughput drug screen in 47 multiple myeloma cell lines against the NCATS MIPE library collection: XG6_PLB cell viability assay (AID 1919865). Also: nearly all actives have a fitted effect of over 40% in size.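 As to viability (% of control): 100% = DMSO-only wells and 0% = media-only wells.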 A digest of the protocol:
as §1

The nature of assay [13]: Quantitative High-Throughput drug screen in 47 multiple myeloma cell lines against the NCATS MIPE library collection: MM1S_ATCC cell viability assay (AID 1918980). Also: nearly all actives have a fitted effect of over 45% in size.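 As to viability (% of control): 100% = wells with DMSO only and 0% = wells with media only.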 A digest of the protocol: as §1
A short description of assay [14]: Quantitative High-Throughput drug screen in 47 multiple myeloma cell lines against the NCATS MIPE library collection: L363_DSMZ cell viability assay (AID 1918984). Also: nearly all actives have a fitted effect of over 40% in size. Particulars: L363 myeloma viability, CellTiter-Glo ATP luminescence, 48 h; viability (% of control): at 45.8 µM (top of the series). A digest of the protocol: as §1
The nature of assay [15]: Quantitative High-Throughput drug screen in 47 multiple myeloma cell lines against the NCATS MIPE library collection: KMS34_JCRB cell viability assay (AID 1918985). Also: nearly all actives have a fitted effect of over 40% in size. A digest of the protocol: as §1
Assay [16] in a line: Quantitative High-Throughput drug screen in 47 multiple myeloma cell lines against the NCATS MIPE library collection: XG1_PLB cell viability assay (AID 1919866). Also: nearly all actives have a fitted effect of over 35% in size. The procedure, abridged:
as §1

Assay [17] is described as follows: Quantitative High-Throughput drug screen in 47 multiple myeloma cell lines against the NCATS MIPE library collection: MOLP8_DSMZ cell viability assay (AID 1918977). Also: nearly all actives have a fitted effect of over 45% in size.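 As to viability (% of control): 100% = DMSO-only wells and 0% = media-only wells without cells.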 A digest of the protocol:
as §1

Assay [18] can be described thus: Quantitative High-Throughput drug screen in 47 multiple myeloma cell lines against the NCATS MIPE library collection: NCIH929_DSMZ cell viability assay (AID 1918978). Also: nearly all actives have a fitted effect of over 35% in size. A digest of the protocol: as §1

The viability is a read-out of living cells in per cent, often relative to untreated cells.

Inconclusive results are not listed. A number with no mark means an inactive call. Calls of active or inactive are those of the source. Calls follow the shape of the dose curve; as a rule, active = well fitted curve in the direction sought with a large enough effect; inconclusive = small, poorly fitted or top-dose-only effect, or another doubt; inactive = no such curve, though single readings can be large; an effect the other way counts as inactive or inconclusive.
Potency is read from the fitted curve at half-maximal effect.

For `CN(C)CC[C@H](CSc1ccccc1)Nc1ccc(S(=O)(=O)NC(=O)c2ccc(N3CCN(Cc4ccccc4-c4ccc(Cl)cc4)CC3)cc2)cc1[N+](=O)[O-]`, the Potency in assay [1] was 1.66 µM (active); in assay [2] it was 0.526 µM (active); in assay [3] it was 3.72 µM (active); in [4] it was 0.833 µM (active); in assay [5] it was 23.5 µM (active); in assay [6], 1.48 µM (active). The Potency in assay [7] is 0.209 µM (active); in [8], 0.0469 µM (active); in assay [9], 10.5 µM (active); in [10] it was 18.7 µM (active); in [11] it was 14.8 µM (active); in [12], 3.72 µM (active).

In the case of `CC(O)=C(C#N)C(=O)Nc1ccc(C(F)(F)F)cc1`, the Potency in assay [1] is 18.7 µM (active); in [2] it was 3.72 µM (active); in assay [13], 16.6 µM (active); in assay [4], 16.6 µM (active); in [6] it was 16.6 µM (active); in [15] it was 18.7 µM (active). The Potency in [8] is 16.6 µM (active); in assay [9], 16.6 µM (active); in assay [10] it was 18.7 µM (active); in [12], 18.7 µM (active); in assay [16], 16.6 µM (active). For the same molecule, the Potency result in [3] and in [14] was “inactive” in each case.

With `COc1nccc(-c2c(-c3ccc(F)cc3)ncn2C2CCC(O)CC2)n1` (centres undefined), the Potency in [1] was 6.62 µM (active); in [13] it was 4.69 µM (active); in [4], 18.7 µM (active); in assay [9], 10.5 µM (active); in assay [10] it was 0.0296 µM (active); in assay [11], 2.96 µM (active). Besides, the Potency result in assay [3] and in assay [7] was “inactive” each time.

In the case of `CCC(=O)N1CCN(c2ccc(-n3c(=O)ccc4cnc5ccc(-c6cnc7ccccc7c6)cc5c43)cc2C(F)(F)F)CC1`, the Potency in assay [1] was 0.0743 µM (active); in assay [17], 0.0332 µM (active); in assay [13], 0.0662 µM (active); in assay [4] it was 0.0372 µM (active); in [6], 0.0093 µM (active); in assay [15], 0.0059 µM (active). Moreover, the Potency in assay [9] was 0.0132 µM (active); in assay [10] it was 0.0148 µM (active); in assay [11] it was 0.0418 µM (active).

Consider `Cc1cc(NC(=O)Nc2ccc(N(C)C)cc2)c2cc(F)cc(F)c2n1`, for which the Potency in [2] was 20.9 µM (active); in [17] it was 23.5 µM (active); in [13], 16.6 µM (active); in assay [16] it was 3.32 µM (active). In addition, the Potency result in [18], in assay [3], in [6], in [9], in assay [11] and in [12] was “inactive” in each case.

For the molecule `O=C(O)c1nc(=O)[nH]c(=O)[nH]1`, the Potency result in assay [1], in [13], in assay [4], in [14], in assay [15] and in assay [7] was “inactive” each time. Besides, the Potency entry in assay [9] was “inactive”. In addition, in assay [6], the Potency was 11.5 µM (active).

`O=c1cc(-c2ccc(O)c(O)c2)oc2cc(O)cc(O)c12`: the Potency result in assay [1] and in assay [4] was “inactive” each time. In assay [12], the Potency is 14.8 µM (active).

`CCCCOCCOc1nc(-c2ccc(C(=O)O)c(F)c2)sc1C`: the Potency result in assay [2], in assay [17], in assay [18], in assay [4], in assay [5] and in assay [6] was “inactive” each time. Moreover, the Potency was 13.2 µM (active) in assay [13] and 14.8 µM (active) in [8]. For the same molecule, in assay [10], the viability was 118%.

`Nc1ncnc2c1ncn2[C@@H]1O[C@H](CO)[C@@H](O)[C@@H]1O`: the Potency in [1] was 16.6 µM (active); in assay [18] it was 8.33 µM (active); in assay [13], 0.743 µM (active); in assay [4] it was 20.9 µM (active); in [14], 1.05 µM (active); in assay [15] it was 18.7 µM (active). Moreover, the Potency in [8] was 16.6 µM (active); in [11], 7.43 µM (active); in [12], 2.64 µM (active); in assay [16] it was 0.935 µM (active). For the same molecule, in assay [3], the Potency entry was “inactive”. Moreover, in [7], the viability (% of DMSO) is 126% (active). Also, in assay [10], the viability was 106%.

For the molecule `CNC(=O)c1ccc2c(C(=Nc3cccc(CN(C)C)c3)c3ccccc3)c(O)[nH]c2c1`, the Potency was 0.662 µM (active) in [1]; 14.8 µM (active) in assay [18]; 4.18 µM (active) in assay [6]; 4.18 µM (active) in assay [14]; 5.9 µM (active) in [7]; 18.7 µM (active) in assay [9]. Besides, the results for the Potency in [12] and in [16] were 16.6 µM (active) and 14.8 µM (active), respectively. Also, the Potency result in assay [5] is “inactive”.
